Screening data from PubChem BioAssay.
eLon inh: inhibitors of E. coli Lon protease, primary screen, biochemical, fluorescence polarization; P0A9M0; purified E. coli Lon protease; inhibition, % at 7.94 µM; 360,000 tested, 0.42% active; in the data active = inhibition above about 13%, passing the limit was not always enough;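 also: 0% = enzyme with probe and DMSO and 100% = no enzyme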
MEX-5 binding: MEX-5 zinc finger RNA-binding disruptors – biochemical, C. elegans, fluorescence polarization, MLPCN library, primary screen | MEX-5/FITC-TCR2 RNA binding; stronger effect = lower value | AID 1832, 2009 | 300,000 tested, 0.38% active | activity score (negative = inhibition of binding), % at 10 µM | Zinc finger protein mex-5 (Caenorhabditis elegans), Q9XUB2;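 active = inhibition past about -25% in most replicates, and total fluorescence under double the plate's negative control median, limit read from the data; inconclusive = replicates evenly split on the limit, or fluorescence at least double controls; inactive = too little inhibition in most replicates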;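 also: 0% = DMSO and -100% = 5 µM competing unlabeled TCR2 RNA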
Bcl-xL primary: inhibitors of human Bcl-xL, primary screen, biochemical, fluorescence polarization, HTS; Bcl-2-like protein 1 (Homo sapiens), Q07817; GST-Bcl-xL / FITC-Bim BH3 peptide fluorescence polarization; inhibition, % at 10.9 µM; 320,000 tested, 0.7% active; AID 2129, 2009;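 active = inhibition above the mean of all tested compounds plus 3 SD, cutoff set per campaign, cut at about 30% in these data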;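 also: 0% = DMSO wells and 100% = unlabeled Bim-BH3 peptide competitor; inhibitors lower millipolarization by displacing the labeled peptide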
GLD-1 RNA inh: GLD-1/TGE RNA complex disruptors, primary screen, biochemical, fluorescence polarization; purified GLD-1 + fluorescein TGE RNA; inhibition, % at 5.96 µM; 320,000 tested, 0.44% active; AID 2280, 2010;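 active = percent inhibition above a per-plate cutoff, the plate mean of test compounds plus 3 SD, cut at about 30% in these data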;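 also: 0% = DMSO wells with GLD-1 and probe and 100% = wells lacking GLD-1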
Target sequence (Q17339 whole entry, looked up): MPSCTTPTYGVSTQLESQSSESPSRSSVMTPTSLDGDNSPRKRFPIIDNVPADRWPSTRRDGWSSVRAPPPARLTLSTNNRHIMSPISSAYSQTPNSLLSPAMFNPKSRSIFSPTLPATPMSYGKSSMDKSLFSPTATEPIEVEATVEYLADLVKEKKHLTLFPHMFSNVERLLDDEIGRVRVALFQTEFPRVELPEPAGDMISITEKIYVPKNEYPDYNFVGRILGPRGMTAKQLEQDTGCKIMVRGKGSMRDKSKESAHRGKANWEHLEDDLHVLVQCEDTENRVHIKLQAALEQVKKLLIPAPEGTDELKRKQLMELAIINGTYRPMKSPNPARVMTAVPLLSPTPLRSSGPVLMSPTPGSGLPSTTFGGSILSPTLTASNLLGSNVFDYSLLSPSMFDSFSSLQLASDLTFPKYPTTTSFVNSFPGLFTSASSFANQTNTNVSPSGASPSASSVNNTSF
EBV gp42 block: Epstein-Barr virus gp42 inhibitors, primary screen, biochemical, uHTS, fluorescence polarization | Glycoprotein 42 (Epstein-Barr virus (strain AG876)), Q1HVG2 | Fluorescence polarization binding assay, mP read-out | inhibition, % (tested at 21.74 µM) | 220,000 tested, 0.42% active | AID 1085, 2008; in the data active = inhibition above about 50%
MCL1-BIM inh: inhibitors of MCL1 binding to BIM-BH3, primary screen, biochemical, fluorescence polarization; Induced myeloid leukemia cell differentiation protein Mcl-1 (Homo sapiens), Q07820; inhibition, % at 10.9 µM; GST-MCL1 / FITC-Bim-BH3 fluorescence polarization; 320,000 tested, 0.68% active;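 active = inhibition above the mean inhibition of all tested compounds plus 3 SD, set per campaign, cut at about 40% in these data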;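 also: 0% = DMSO wells and 100% = unlabeled Bim-BH3 peptide control; higher means more loss of mP so more displacement of Bim peptide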
eLon confirm: E. coli Lon protease inhibitor retest, confirmation, biochemical, fluorescence polarization. shares compounds with eLon inh. purified E. coli Lon. inhibition, % at 7.94 µM. 1,400 tested, 31% active; in the data active = inhibition above about 16%;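 also: 0% = enzyme with probe and DMSO and 100% = no enzyme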
Starred values were filed as active, the others as inactive; ? = inconclusive; . = no result shown; + = active, no number. Compounds with a hit are over-represented: about 1.5% of the library has one in this group of screens.

SMILES	eLon inh	MEX-5 binding	Bcl-xL primary	GLD-1 RNA inh	EBV gp42 block	MCL1-BIM inh	eLon confirm
C=CCN1C(=O)c2cccc3c(N4CCCCC4)ccc(c23)C1=O	114*	?	1	151*	15	-12	-94
N#CCN1CCN(CC(=O)c2ccc(Br)cc2)CC1	-8	-1	2	-5	-3	7	.
COc1ccccc1C(=O)OCCNC(=O)Cn1cnc2c1c(=O)n(C)c(=O)n2C	3	0	5	6	-3	10	.
Cc1ccc(NC(=S)NCc2ccc(Cl)cc2)c(C)c1	17*	6	3	0	.	13	-47
CC(C)Cn1c(=O)c(C(=O)Nc2ccncc2)c(O)c2ccccc21	35*	1	10	-1	.	11	23*
Cc1ccc([C@H]2C[C@@H](n3cc(C4CC4)nn3)[C@H](O)CN2C(=O)C2CCCCC2)cc1	-6	.	.	.	.	.	.
Cn1c(N2CCN(C(c3ccccc3)c3ccccc3)CC2)nc2c1c(=O)[nH]c(=O)n2C	24*	0	4	-5	.	-2	16*
CC1=C(C(=O)N2CCCCCC2)CC(CC(=O)NC2CCCC2)C(=O)N1Cc1ccc(C(C)(C)C)cc1 (stereo unspecified)	-1	.	.	.	.	.	.
CCN(CC(=O)Nc1c(F)cccc1F)C(=O)c1cc2ccccc2oc1=O	23*	-2	1	-2	.	5	-2
O=C(O)c1ccccc1Nc1cc(Cl)c2nonc2c1[N+](=O)[O-]	1	-3	16	4	.	15	.
O=C(CCCn1c(=O)c2sccc2n(Cc2cc(=O)n3ccccc3n2)c1=O)NCc1ccco1	15*	1	0	6	-7	-6	0
COCCn1c(C)cc(/C=C2/NC(=O)N(c3cccc(Cl)c3)C2=O)c1C	-3	1	15	2	-13	8	.
CCOc1nc(N2CCCCC2)nc(-n2cc(-c3ccccc3)nn2)n1	16*	-1	4	7	-8	9	-1
Cc1cc(-c2ccccc2C(=O)O)on1	3	3	5	3	-13	4	.
O=C(NCC1CCCN1S(=O)(=O)c1cccs1)C(=O)Nc1ccccc1Cl (stereo unspecified)	22*	4	11	-1	.	9	-15
O=C(CCCOC(=O)c1ccc(O)cc1O)c1ccc(Br)cc1	20*	.	.	.	.	.	-10
O=C(CCl)N1c2ccccc2Oc2ccc3ccccc3c21	+	.	.	.	.	.	24*
COC(=O)N/N=C/c1ccc([N+](=O)[O-])s1	3	0	3	1	-3	0	.
Cc1c(C(=O)N/N=C/c2cccs2)nnn1-c1nonc1N	-3	-1	0	9	.	9	.
O=C(Cc1sc(-c2ccccc2)nc1-c1ccccc1)Nc1ccccc1	16*	1	3	7	8	-5	9
Cc1ccc(CN2CCNC(=O)C2CC(=O)N(C)CCc2ccccc2)cc1 (stereo unspecified)	23*	0	5	12	-5	-4	-8
Cc1nc2c(N)nn(C)c2nc1C	-12	.	.	.	.	.	.
COc1cccc(C(=O)CN2C(=O)C(C)(C)Oc3ccc(C(=O)N4CCCCCC4)cc32)c1	5	-1	4	4	-6	9	.
CCCNC(=O)c1ccc2c(=O)c(O)c(C)[nH]c2c1	1	-13	11	-1	13	17	.
CCOc1ccccc1N1CCN(CC(=O)Nc2ccccc2C(=O)NC2CC2)CC1	6	.	6	1	.	0	.
SMILES	eLon inh	MEX-5 binding	Bcl-xL primary	GLD-1 RNA inh	EBV gp42 block	MCL1-BIM inh	eLon confirm
CC(NC(=O)NC(=O)c1ccc(F)cc1)C1CC1 (stereo unspecified)	26*	.	.	2	.	.	-4
Cc1ccc(S(=O)(=O)N(C)CC(=O)N(C)CCOc2ccccc2)cc1	8	.	.	.	.	.	.
CCOc1ccc(NC(=O)CC2C(=O)Nc3ccccc3N2C(=O)c2ccccc2)cc1 (stereo unspecified)	15*	2	-1	2	-8	4	0
COc1ccc(C(=O)N=S2CCN(C(=O)c3ccc(Cl)cc3)CC2)cc1	103*	-2	-3	-1	-13	-8	12
Cn1c2nc(=O)n(-c3ccccc3)c(=O)c-2nc2c1CCCC2	123*	.	.	.	.	.	77*
Cc1c(C)n(C)c2ccc(C(=O)NCCCN3CCOCC3)cc12	56*	1	3	2	.	-3	-2
Nc1scc2c(C(=O)N/N=C/c3ccc(Cl)cc3)nn(-c3ccccc3)c(=O)c12	15*	-4	43*	11	-9	40*	17*
CC(C)[C@H](NC(=O)OC(C)(C)C)C(=O)N1CCC(C(=O)N[C@@H](C)C(=O)Nc2ccc(F)cc2)CC1	19*	-1	4	2	.	6	-4
Cn1nnc2cc(C(=O)N3CCN(c4ccccn4)CC3)ccc21	1	0	-1	-3	.	1	.
Brc1ccc(Nc2nc3ccccc3n3nnnc23)cc1	.	-1	12	3	11	17	.
COc1ccccc1CNC(=O)COC(=O)Cn1cnc2c1c(=O)n(C)c(=O)n2C	72*	.	.	.	.	.	-2
O=Cc1cc(N=Nc2ccccc2Cl)ccc1O	25*	-5	0	-6	8	8	36*
Cc1ccccc1NC(=O)Cc1nc(COC(=O)c2ccc(Cl)nc2)cs1	-4	-4	-4	1	.	-4	.
Cc1ccc(C)c(S(=O)(=O)N(C)C2CCS(=O)(=O)C2)c1 (stereo unspecified)	-6	0	7	5	.	2	.
O=C(CN1C(=O)NC2(CCCc3ccccc32)C1=O)N1CCCCC1 (stereo unspecified)	-6	-3	-14	5	.	-19	.
OC(c1ccc(CN2CCCCC2)cc1)c1ncc(-c2ccccc2)[nH]1 (stereo unspecified)	-5	.	.	.	.	.	.
O=C(C1CCC(CNS(=O)(=O)c2ccccc2)CC1)N1CCCCC1 (stereo unspecified)	-6	0	-5	-4	.	-3	.
Cc1nc(CCNC(=O)CC2C(=O)NCCN2CC(C)(C)C)nc2c1CCC2 (stereo unspecified)	22*	-1	28	18	.	31	12
COc1cccc(/C=N/NC(=O)c2ccc(=O)n(C)c2)c1OC	22*	0	-1	0	-7	6	4
